Assay results reported in ChEMBL document CHEMBL4513146, “CO-ADD screening of Karazin Kharkiv National University (Ukraine) compounds”.
Entries with a potency or affinity are not part of this list.

What follows are molecules tested on Staphylococcus aureus. Settings: Concentration 32 ug.mL-1;; ASSAY_TEST Inhibition of Bacterial Growth; detection method Absorption (OD600); MEDIA CAMHB; plate type 384well; NBS; CORNING #3640; time 18 hr.
For `CCOc1ccc(C(=O)CSc2nnc3c(=O)n(-c4cccc(OC)c4)ccn23)cc1`, the Inhibition was 5.74%. `COc1ccc(CN(c2ccc(C(C)C)cc2)S(=O)(=O)c2cccn3cnnc23)cc1` gave an Inhibition of 4.26%. With `Cc1ccc(NC(=O)Cn2nc3ccc(-c4ccc(Cl)cc4)nn3c2=O)cc1F` the Inhibition was 3.27%. For `Cc1ccc(-c2ccc3nn(Cc4ccc(Cl)cc4)c(=O)n3n2)cc1C`, the Inhibition was -1.51%. Molecule `Cc1ccc(C)c(Cn2nc3c(=O)n(-c4ccc(C)c(C)c4)ccn3c2=O)c1` has an Inhibition of 6.02%. Molecule `CCOC(=O)c1ccccc1NC(=O)Cn1nc2c(Oc3cccc(C)c3C)nccn2c1=O` has an Inhibition of 5.11%. In the case of `CCOC(=O)C1CCN(c2nc3ccccc3n3c(=O)n(CC(=O)Nc4ccccc4F)nc23)CC1`, the Inhibition is reported as 2.72%. `COc1cccc(Sc2nc3ccccc3n3c(=O)n(CC(=O)Nc4cccc(C#N)c4)nc23)c1` gave an Inhibition of 2.4%. Molecule `N#Cc1ccc(NC(=O)Cn2nc3c(SC4CCCCC4)nccn3c2=O)cc1` has an Inhibition of 7.35%. In the case of `CC(C)Cn1c(=O)c2sccc2n2c(=O)n(CC(=O)N3CCC(Cc4ccccc4)CC3)nc12`, the Inhibition is reported as -13.33%. With `Cc1nnc2c(S(=O)(=O)N(Cc3ccc(F)cc3)c3ccc(F)c(F)c3)cccn12` the Inhibition was 15.7%. In the case of `COc1cccc(NC(=O)Cn2nc3ccc(SCc4ccc(Cl)cc4)nn3c2=O)c1`, the Inhibition is reported as -4.03%. `COc1ccc(NC(=O)Cn2nc3c(Sc4ccccc4)nccn3c2=O)cc1` gave an Inhibition of 7.67%. Molecule `CC(C)c1nnc2c(=O)n(CC(=O)Nc3ccccc3)c3ccccc3n12` has an Inhibition of 12.53%. With `COc1ccc(-c2cc3c4nnc(SCC(=O)Nc5cccc(Cl)c5C)n4ccn3n2)cc1` the Inhibition was -7.92%. In the case of `CCc1ccc(NC(=O)Cn2nc3c(Sc4ccccc4)nccn3c2=O)cc1`, the Inhibition is reported as 6.66%. `Cc1cc(C)cc(N(Cc2ccccc2)S(=O)(=O)c2cccn3cnnc23)c1` showed an Inhibition of -25.73%. `CC1CCc2c(sc3ncn4c(=O)n(CC(=O)Nc5ccc6c(c5)CCC6)nc4c23)C1` (centres undefined) was tested, and the Inhibition was 4.65%. `CSc1cccc(NC(=O)Cn2nc3c(SC4CCCCC4)nccn3c2=O)c1` was tested, and the Inhibition was -5.93%. Work on `COc1cc(NC(=O)Cn2nc3ccc(-c4ccc(Cl)cc4)nn3c2=O)cc(OC)c1` yielded an Inhibition of -2.47%. With `COc1cccc(CNC(=O)CSc2nnc3c(=O)n(-c4ccc(F)cc4)ccn23)c1OC` the Inhibition was 19.94%. With `Cn1c(=O)c2sccc2n2c(=O)n(CCOc3ccccc3)nc12` the Inhibition was -2.74%. `O=C(CSc1nnc2c(=O)n(-c3ccc(Br)cc3)ccn12)Nc1cccc(Cl)c1` gave an Inhibition of 2.58%. Work on `COc1cc(OC)c(NC(=O)Cn2nc3c(SC4CCCCC4)nccn3c2=O)cc1Cl` yielded an Inhibition of 7.52%. With `Cc1cccc(NC(=O)Cn2nc3c(SCc4ccccc4)nccn3c2=O)c1C` the Inhibition was -0.26%. With `COc1cccc(Oc2nccn3c(=O)n(CC(=O)Nc4ccc(OC)c(Cl)c4)nc23)c1` the Inhibition was 8.12%. In the case of `Cc1cccc(C)c1NC(=O)Cn1nc2n(C)c(=O)c3c(c(-c4ccccc4)cn3C)n2c1=O`, the Inhibition is reported as 8.81%. `Cc1ccc(-n2ccn3c(SC(C)C(=O)Nc4ccc5c(c4)OCCO5)nnc3c2=O)cc1C` (centres undefined) showed an Inhibition of 12.06%. With `Cc1cccc(NC(=O)CSc2nnc3c4cc(-c5ccccc5)nn4ccn23)c1C` the Inhibition was -15.85%. In the case of `Cc1nnc2ccc(S(=O)(=O)N(Cc3ccccc3F)c3ccc(Cl)cc3)cn12`, the Inhibition is reported as -12.68%. In the case of `CCc1nnc2c(S(=O)(=O)N(Cc3cc(F)cc(F)c3)c3cccc(F)c3)cccn12`, the Inhibition is reported as 2.06%. Molecule `CCOC(=O)c1cccc(NC(=O)CSc2nnc3ccc(C(=O)Nc4cccc(F)c4)cn23)c1` has an Inhibition of 5.02%. Molecule `Cc1cc2nn(CC(=O)Nc3cccc(C)c3C)c(=O)n2c(Nc2ccc(F)c(C)c2)n1` has an Inhibition of 2.54%. `O=C(CCc1nnc2c(N3CCCCC3)nc3ccccc3n12)NCc1ccccc1F` gave an Inhibition of 5.87%. For `CCCCOc1ccc(-c2cc3c4nnc(SCC(=O)Nc5ccc(CC)cc5)n4ccn3n2)cc1`, the Inhibition was -9.56%. With `O=C(CSc1nnc2n(CC3CCCO3)c(=O)c3sccc3n12)Nc1ccc(F)cc1Cl` (centres undefined) the Inhibition was -6.42%. `N#CCn1nc2n(Cc3ccccc3)c(=O)c3ccccc3n2c1=O` showed an Inhibition of 14.89%. `CCc1nnc2ccc(S(=O)(=O)N(Cc3cccc(OC)c3)c3cccc(F)c3)cn12` gave an Inhibition of -0.28%. `CCc1cccc(NC(=O)Cn2nc3c(SC4CCCCC4)nccn3c2=O)c1` showed an Inhibition of -3.76%.
